Laboratory results as given in paper PMC10726135, “HNF4α isoforms regulate the circadian balance between carbohydrate and lipid metabolism in the liver”.
In all, about 18,000 sequences were measured (“log2 normalized intensity”: median about 0.39, highest 2% from about 6.6 on). Only a selection was taken, and the highest values are over-represented in it overall.

target: T1, HNF4alpha2 (COS-7 nuclear extract) (Homo sapiens, UniProt P41235 1-474); assay: protein-binding microarray; COS-7 nuclear extract on double-stranded Agilent 4x180k PBM; binding buffer, salt, pH and temperature not given in the material; high values mean tight binding; conditions: chain copies: 2; label: 3' end of strand 1 on the slide; dsDNA, one strand shown
T1 sequence: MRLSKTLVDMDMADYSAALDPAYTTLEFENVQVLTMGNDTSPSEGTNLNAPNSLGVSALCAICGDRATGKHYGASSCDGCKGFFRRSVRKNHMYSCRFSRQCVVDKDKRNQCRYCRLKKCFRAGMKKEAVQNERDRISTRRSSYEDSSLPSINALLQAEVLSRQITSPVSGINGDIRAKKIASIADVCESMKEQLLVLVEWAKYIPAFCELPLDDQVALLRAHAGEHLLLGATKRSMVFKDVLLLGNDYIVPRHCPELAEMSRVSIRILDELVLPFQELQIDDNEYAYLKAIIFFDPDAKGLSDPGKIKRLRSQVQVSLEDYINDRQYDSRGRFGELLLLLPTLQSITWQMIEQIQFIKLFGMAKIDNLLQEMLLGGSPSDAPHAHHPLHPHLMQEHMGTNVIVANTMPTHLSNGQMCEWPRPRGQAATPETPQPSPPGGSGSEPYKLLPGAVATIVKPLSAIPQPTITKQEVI
Outline: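 Double-stranded oligonucleotides of ~60 nt, representing ~44,000 test sequences in quadruplicate, made up a custom Agilent SurePrint G3 4x180k array. Nuclear extracts from COS-7 cells transiently transfected by CaPO4 with a human HNF4α isoform expression vector were applied, and bound HNF4α was imaged at 2-µm resolution on an Agilent G2565CA scanner. Binding signal refers to the background-corrected, normalized gProcessedSignal output of Agilent software.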

Sequence	binding signal [log2 normalized intensity]
GATGAGTGACCTTTGACCTCAGAGAGCCGGGCCTAGGGAGATTAGAGTATCGGTCGA	9.56
GACCAGTCTGCCTGACTCCAGAGTCCAAACGCCTAGGGAGATTAGAGTATCGGTCGA	2.77
AAAGCTGGCTGGCGGCTAGTGTACAGGTGAGCCTAGGGAGATTAGAGTATCGGTCGA	1.06
TTGCCCTTTGCCCAACCCTCTCCCACTCCCGCCTAGGGAGATTAGAGTATCGGTCGA	4.91
TCACACACACACACACACACACCCCACACAGCCTAGGGAGATTAGAGTATCGGTCGA	1.75
GTATCAGGGCTCAGGAATGTGGGGTCAACAGCCTAGGGAGATTAGAGTATCGGTCGA	2.99
AGAGGACAGAAGAAGGAAAAGGCCTGACCTGCCTAGGGAGATTAGAGTATCGGTCGA	-0.388
TCGGAATGTCTGGGCAAAGGGGAGGTTATCGCCTAGGGAGATTAGAGTATCGGTCGA	0.29
GGAGGACTTTGGAATGGCAGTGCTTGTCCAGCCTAGGGAGATTAGAGTATCGGTCGA	1.83
GAACTGAAAGAGACCTTTGACATCACCTAAGCCTAGGGAGATTAGAGTATCGGTCGA	2.04
CCTAAAATTGACCTTTGATCACTCATGGGCGCCTAGGGAGATTAGAGTATCGGTCGA	8.21
CTGACCTTTGCCCCCAGCCTCTCACAGTAGGCCTAGGGAGATTAGAGTATCGGTCGA	6.87
CCCTCCTCCTTTTTTTCCCCTCCCTCAGCTGCCTAGGGAGATTAGAGTATCGGTCGA	3.64
TCTTTTCTAAGATATTTGCATAGGCATTGTGCCTAGGGAGATTAGAGTATCGGTCGA	1.94
TACCATGGGAGACCTCAGGGGTCATCAGATGCCTAGGGAGATTAGAGTATCGGTCGA	2.49
TCAGAGATCAAGATACAGGTCAGACCCTGGGCCTAGGGAGATTAGAGTATCGGTCGA	0.993
CCACTTTGAATCAGGAGAGCATCTGAGTGTGCCTAGGGAGATTAGAGTATCGGTCGA	1.15
GCCCTTCCCCCCTCTGCAGCCTTACCCAGTGCCTAGGGAGATTAGAGTATCGGTCGA	4.59
AGGGCAAAGGTCACCAGCTAAGCTGTTACTGCCTAGGGAGATTAGAGTATCGGTCGA	5.12
GGATAATGATAAAGAGATTGGACTTTGGCCGCCTAGGGAGATTAGAGTATCGGTCGA	8.99
CATTTTACAGTGCCATTTATCAGTGATTTCGCCTAGGGAGATTAGAGTATCGGTCGA	0.854
GCATCAGGGTCCACAAGGGTTTAAATCTGAGCCTAGGGAGATTAGAGTATCGGTCGA	1.03
TTGTCAGTGCCCTATACAGACCTTTGTATAGCCTAGGGAGATTAGAGTATCGGTCGA	2.96
AGTGGAGAAATAACATTAATGGAAATGCCTGCCTAGGGAGATTAGAGTATCGGTCGA	-0.84
GGTGAGATAAGAAGACTCCAGGGGACTGCCGCCTAGGGAGATTAGAGTATCGGTCGA	-0.872
GGGTGGGGTGCTGCCTTTCCTGTGACTTTTGCCTAGGGAGATTAGAGTATCGGTCGA	1.74
TGGGTTCTTGCCCTTTGGTCTGGAACACAGGCCTAGGGAGATTAGAGTATCGGTCGA	3.31

Sequence	binding signal [log2 normalized intensity]
ATCCACCCATCCAAAGGTCAGCAATCTCAAGCCTAGGGAGATTAGAGTATCGGTCGA	2.93
GCCACCTTGGTGAGAGATTAAACATGCTCTGCCTAGGGAGATTAGAGTATCGGTCGA	0.469
AGGCTGTCAGAGTGCTGCATGCAAAAAGGCGCCTAGGGAGATTAGAGTATCGGTCGA	-0.743
GCTTTTGGAAGGACTTCGAATGGTATGCTAGCCTAGGGAGATTAGAGTATCGGTCGA	0.461
GAAATGGTGGACTTTGTAGCTCAAACAGTCGCCTAGGGAGATTAGAGTATCGGTCGA	3.13
TATTTGGATAATGTGCCCTTTGTACCTGGGGCCTAGGGAGATTAGAGTATCGGTCGA	7.01
AGCTGTGTGCTCCTGTAGAATGACCCCCTGGCCTAGGGAGATTAGAGTATCGGTCGA	5.17
TGCAGTATGCCCCCCCACCCCACACACACAGCCTAGGGAGATTAGAGTATCGGTCGA	6.7
AACGGTTCAAAGGACAGACTTTGGACCTGGGCCTAGGGAGATTAGAGTATCGGTCGA	7.15
GGAACCCCACCCCCACGCCCCCCAGCGGAAGCCTAGGGAGATTAGAGTATCGGTCGA	7.16
CTGCCTTAGTCCCAGTATGGTCTCAGTAATGCCTAGGGAGATTAGAGTATCGGTCGA	-0.127
TGAGTATCCAAAGGTCAGTGACAAATGTCAGCCTAGGGAGATTAGAGTATCGGTCGA	3.65
CACAAGCTGGGTCAACATCAGCCCTCCTAGGCCTAGGGAGATTAGAGTATCGGTCGA	1.49
GGCACAGTAACCTGACCCCCAGTGGAATGTGCCTAGGGAGATTAGAGTATCGGTCGA	3.32
ATCTGACCTTTGGTTAACTTCTTAACTTGGGCCTAGGGAGATTAGAGTATCGGTCGA	2.97
TGGCTGGCGGCTAGTGTACAGGTGACCTTTGCCTAGGGAGATTAGAGTATCGGTCGA	7.2
AGTGAAGGTTCAGTGAAGTAGTGTGTATGAGCCTAGGGAGATTAGAGTATCGGTCGA	2.27
TTGAAGCTCCAAGATAGGAATGTACATAATGCCTAGGGAGATTAGAGTATCGGTCGA	1.11
CAGATGTTTCTGCAAGCACACTGTCCTGCTGCCTAGGGAGATTAGAGTATCGGTCGA	-0.824
CTATTGCAGTAACGGCAGGGTTGTGCAGGAGCCTAGGGAGATTAGAGTATCGGTCGA	0.453
AGGTCGCAAGCACTGGCTCTGGGGTCAAAGGCCTAGGGAGATTAGAGTATCGGTCGA	3.1
GAGCCTGCACGCCTGTTCACATTCCAGTGTGCCTAGGGAGATTAGAGTATCGGTCGA	-0.595
GTCCTTGATAAGCAAGATGACTTTGGTCTAGCCTAGGGAGATTAGAGTATCGGTCGA	1.78
GTTGAGGAGTTTGTACTTTATCCTACAAGGGCCTAGGGAGATTAGAGTATCGGTCGA	2.25
GCCCTCCCCCAGAGAGAACAGTCCTACAAAGCCTAGGGAGATTAGAGTATCGGTCGA	2.08
TCATTTTACAGATAAGGAAACCAAGGTCCAGCCTAGGGAGATTAGAGTATCGGTCGA	1.45
AGATCCGAAGTCTAGGACGTTATCAGCAGGGCCTAGGGAGATTAGAGTATCGGTCGA	0.0613
